PubChem BioAssay
Active and inactive are the calls of the source.

Tests used:
[1] = system: Plasmodium falciparum Sir2 (PF13_0152, Sir2A); test: pfSir2 binders on small-molecule microarrays, primary screen, biochemical, small-molecule microarray, 635 nm fluorescence (AID 1098); details: small-molecule microarray binding, fluorescence 635 nm; higher = more signal;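 note: score merges spot fluorescence intensity with its signal-to-noise ratio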
[2] = small-molecule microarray binders of probe aDKK1, primary screen, biochemical, biotinylated probe, 635/667 nm fluorescence (AID 1099); details: higher = more signal;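 note: score merges 667nm spot fluorescence with signal to noise across triplicate slides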
[3] = small-molecule microarray binders of probe aCHRDL2, primary screen, biochemical, biotinylated probe, 635/667 nm fluorescence (AID 1100); details: higher = more signal
[4] = splicing luciferase reporter signal modulators, primary screen, spliceosome inhibition project, cell-based, HEK293, splice +/- reporter (AID 1101); details: luminescence, 24 h, higher = more signal, called active from +8 up or from −8 down;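 note: HEK293 cells carrying a splicing-competent luciferase reporter gene; test concentration not given here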
[5] = target: Fibroblast growth factor 10 (Homo sapiens) (UniProt O15520); test: FGF10 binders on small-molecule microarrays, primary screen, biochemical, small-molecule microarray, 635 nm fluorescence (AID 1102); details: FGF10 binding, fluorescence 635 nm, higher = more signal
Sequence of Fibroblast growth factor 10 (Homo sapiens) (O15520 whole entry, looked up): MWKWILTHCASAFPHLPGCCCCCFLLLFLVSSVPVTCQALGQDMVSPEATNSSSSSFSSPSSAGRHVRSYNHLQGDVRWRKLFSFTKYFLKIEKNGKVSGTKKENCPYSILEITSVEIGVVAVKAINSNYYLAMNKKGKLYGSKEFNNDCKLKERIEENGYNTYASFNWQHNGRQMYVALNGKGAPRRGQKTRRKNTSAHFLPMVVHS

[6] = system: glycogen synthase kinase-3 (GSK3A per assay name; protocol says GSK3B); test: GSK3 binders on small-molecule microarrays, primary screen, biochemical, small-molecule microarray, 635 nm fluorescence, GSK3A (AID 1103); details: small-molecule microarray binding, fluorescence 635 nm; higher = more signal; note: the record names both GSK3A and GSK3B
[7] = target: Epidermal growth factor receptor (Homo sapiens) (UniProt P00533); test: EGFR binders on small-molecule microarrays, primary screen, biochemical, small-molecule microarray, 635 nm fluorescence (AID 1104); details: EGFR binding, higher = more signal;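 note: score merges 667 nm emission intensity with spot signal to noise over triplicate slides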
Sequence of Epidermal growth factor receptor (Homo sapiens) (P00533 whole entry, looked up): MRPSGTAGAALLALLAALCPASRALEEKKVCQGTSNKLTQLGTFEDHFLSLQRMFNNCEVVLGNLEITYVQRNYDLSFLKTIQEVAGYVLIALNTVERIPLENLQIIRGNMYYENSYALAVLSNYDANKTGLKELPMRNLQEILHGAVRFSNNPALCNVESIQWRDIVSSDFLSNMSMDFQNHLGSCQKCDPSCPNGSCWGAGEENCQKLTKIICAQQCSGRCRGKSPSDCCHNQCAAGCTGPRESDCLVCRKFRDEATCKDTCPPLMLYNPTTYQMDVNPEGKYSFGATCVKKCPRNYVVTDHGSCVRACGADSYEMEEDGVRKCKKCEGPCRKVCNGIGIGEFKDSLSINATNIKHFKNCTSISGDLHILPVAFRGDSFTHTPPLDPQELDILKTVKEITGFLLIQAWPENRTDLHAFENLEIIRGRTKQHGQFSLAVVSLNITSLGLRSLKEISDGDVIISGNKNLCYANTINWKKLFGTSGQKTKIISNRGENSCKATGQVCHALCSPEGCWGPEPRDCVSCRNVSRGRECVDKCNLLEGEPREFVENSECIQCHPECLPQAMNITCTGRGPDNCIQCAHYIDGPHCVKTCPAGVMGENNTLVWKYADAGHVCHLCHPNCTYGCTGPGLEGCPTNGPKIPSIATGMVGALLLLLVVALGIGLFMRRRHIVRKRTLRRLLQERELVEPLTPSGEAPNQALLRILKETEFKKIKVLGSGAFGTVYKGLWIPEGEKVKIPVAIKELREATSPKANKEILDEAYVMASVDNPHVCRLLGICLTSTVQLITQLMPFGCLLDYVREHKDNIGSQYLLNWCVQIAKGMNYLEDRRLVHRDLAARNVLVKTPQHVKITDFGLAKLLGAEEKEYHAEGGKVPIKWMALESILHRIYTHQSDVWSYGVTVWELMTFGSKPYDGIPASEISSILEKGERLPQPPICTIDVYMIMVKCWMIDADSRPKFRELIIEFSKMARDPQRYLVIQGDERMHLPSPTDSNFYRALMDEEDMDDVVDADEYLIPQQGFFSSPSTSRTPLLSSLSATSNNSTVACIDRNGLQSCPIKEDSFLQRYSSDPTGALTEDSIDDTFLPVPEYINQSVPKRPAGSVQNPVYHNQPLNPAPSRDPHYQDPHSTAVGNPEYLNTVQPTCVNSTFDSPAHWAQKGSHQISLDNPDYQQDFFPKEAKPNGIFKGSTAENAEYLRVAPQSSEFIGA

[8] = target: Follistatin-related protein 3 (Homo sapiens) (UniProt O95633); test: FSTL3 binders on small-molecule microarrays, primary screen, biochemical, small-molecule microarray, 635 nm fluorescence (AID 1105); details: FSTL3 binding, higher = more signal;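 note: score merges emission near 667 nm and signal to noise per printed spot across three slides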
Sequence of Follistatin-related protein 3 (Homo sapiens) (O95633 whole entry, looked up): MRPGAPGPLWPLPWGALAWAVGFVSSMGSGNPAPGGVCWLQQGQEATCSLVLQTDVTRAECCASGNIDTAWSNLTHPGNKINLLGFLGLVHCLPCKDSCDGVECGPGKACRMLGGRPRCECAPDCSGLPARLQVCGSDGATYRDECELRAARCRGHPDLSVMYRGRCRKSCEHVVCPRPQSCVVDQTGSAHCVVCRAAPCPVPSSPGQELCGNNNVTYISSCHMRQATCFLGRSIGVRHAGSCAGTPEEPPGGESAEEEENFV

[9] = target: Dickkopf-related protein 1 (Homo sapiens) (UniProt O94907); test: DKK1 binders on small-molecule microarrays, primary screen, biochemical, small-molecule microarray, 635 nm fluorescence scan (AID 1106); details: DKK1 binding, higher = more signal;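 note: score merges emission near 667 nm with signal to noise over three replicate slides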
Sequence of Dickkopf-related protein 1 (Homo sapiens) (O94907 whole entry, looked up): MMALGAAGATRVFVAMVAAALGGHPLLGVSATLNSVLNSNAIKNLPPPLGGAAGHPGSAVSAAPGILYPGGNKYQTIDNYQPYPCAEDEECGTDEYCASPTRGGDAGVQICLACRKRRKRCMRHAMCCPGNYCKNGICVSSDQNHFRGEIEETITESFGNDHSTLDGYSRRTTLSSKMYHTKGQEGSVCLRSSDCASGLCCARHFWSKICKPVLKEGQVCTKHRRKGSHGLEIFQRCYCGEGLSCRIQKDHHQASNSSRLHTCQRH

[10] = system: Inhibin beta A chain (activin A); test: INHBA (activin A) binders on microarrays, primary screen, biochemical, small-molecule microarray, 635 nm fluorescence scan (AID 1107); details: small-molecule microarray binding, higher = more signal;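 note: mouse activin A protein probed at 4.33 µg/mL on printed slides; score merges bound-protein fluorescence near 667 nm with spot signal-to-noise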
[11] = system: Human papillomavirus type 1a protein E7 (residues 44-93); test: HPV1a E7 fragment binders on microarrays, primary screen, biochemical, small-molecule microarray, residues 44-93, 635 nm fluorescence (AID 1108); details: small-molecule microarray binding, fluorescence 635 nm; higher = more signal;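 note: E7 fragment applied at 1 µg/mL in TBST for 1 h at 4 C; score combines spot fluorescence with its signal to noise ratio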
[12] = modulators of HCV replicon luciferase signal, primary screen, HCV replication inhibitor project, Huh7 cells, luciferase reporter (AID 1109); details: 48 h, higher = more signal;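 note: huh7 hepatoma cells harbouring a luciferase neomycin HCV replicon reporter; luciferase luminescence as measure of HCV replicon replication; test concentration not given here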
[13] = target: Left-right determination factor 2 (Homo sapiens) (UniProt O00292); test: LEFTY2 binders on small-molecule microarrays, primary screen, biochemical, small-molecule microarray, 635 nm fluorescence scan (AID 1110); details: LEFTY2 binding, higher = more signal
Sequence of Left-right determination factor 2 (Homo sapiens) (O00292 whole entry, looked up): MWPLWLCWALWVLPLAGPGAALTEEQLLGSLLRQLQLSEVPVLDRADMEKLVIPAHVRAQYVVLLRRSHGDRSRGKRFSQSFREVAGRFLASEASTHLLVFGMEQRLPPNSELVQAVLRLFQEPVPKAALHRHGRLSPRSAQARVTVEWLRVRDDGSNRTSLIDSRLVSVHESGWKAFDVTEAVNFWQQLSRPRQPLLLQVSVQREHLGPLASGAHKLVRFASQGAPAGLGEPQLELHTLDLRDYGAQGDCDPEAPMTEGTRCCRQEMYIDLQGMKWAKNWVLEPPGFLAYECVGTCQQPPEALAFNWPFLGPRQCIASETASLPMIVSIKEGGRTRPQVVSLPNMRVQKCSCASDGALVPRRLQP

[14] = target: Calmodulin-1 (Homo sapiens) (UniProt P0DP23); test: CALM1 binders on microarrays, EGTA buffer, profiling panel, biochemical, small-molecule microarray, Cy5-labelled CALM1 (AID 1111); details: Cy5-CALM1 binding fluorescence, higher = more signal;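 note: labelled calmodulin applied in Tris saline Tween buffer holding calcium plus EGTA and DTT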
[15] = target: Calmodulin-1 (Homo sapiens) (UniProt P0DP23); test: calcium-bound CALM1 binders on microarrays, profiling panel, artefact control for SMM control-protein annotation, biochemical, small-molecule microarray, Cy5-labelled CALM1, plus calcium (AID 1112); details: Cy5-CALM1 binding fluorescence, higher = more signal;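 note: score merges spot fluorescence with signal to noise from triplicate slides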
[16] = small-molecule microarray binders of probe aWnt5a, primary screen, biochemical, biotinylated probe, 635/667 nm fluorescence (AID 1113); details: higher = more signal;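 note: score merges 667 nm fluorescence intensity with signal-to-noise per printed feature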
[17] = small-molecule microarray binders of probe aShh, primary screen, biochemical, biotinylated probe, 635/667 nm fluorescence (AID 1114); details: higher = more signal;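 note: probe is biotin-labelled aShh protein from a stem cell growth factor screen; measures binding of labelled protein to compounds printed on the slide; score merges feature fluorescence at 667 nm with signal-to-noise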
[18] = small-molecule microarray binders of probe aNog, primary screen, biochemical, biotinylated probe, 635/667 nm fluorescence (AID 1115); details: higher = more signal;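 note: probe is biotinylated aNog protein used at 0.15 µg/mL for 1 h at 4 C; z-score combines 667 nm fluorescence of each spot with its signal to noise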
[19] = target: Torsin-1A-interacting protein 1 (Homo sapiens) (UniProt Q5JTV8); test: LAP1 binders from COS7 cell lysate, primary screen, small-molecule microarray, 635/667 nm fluorescence (AID 1116); details: COS7-hLAP1 lysate binding, 635 nm fluorescence, higher = more signal
Sequence of Torsin-1A-interacting protein 1 (Homo sapiens) (Q5JTV8 whole entry, looked up): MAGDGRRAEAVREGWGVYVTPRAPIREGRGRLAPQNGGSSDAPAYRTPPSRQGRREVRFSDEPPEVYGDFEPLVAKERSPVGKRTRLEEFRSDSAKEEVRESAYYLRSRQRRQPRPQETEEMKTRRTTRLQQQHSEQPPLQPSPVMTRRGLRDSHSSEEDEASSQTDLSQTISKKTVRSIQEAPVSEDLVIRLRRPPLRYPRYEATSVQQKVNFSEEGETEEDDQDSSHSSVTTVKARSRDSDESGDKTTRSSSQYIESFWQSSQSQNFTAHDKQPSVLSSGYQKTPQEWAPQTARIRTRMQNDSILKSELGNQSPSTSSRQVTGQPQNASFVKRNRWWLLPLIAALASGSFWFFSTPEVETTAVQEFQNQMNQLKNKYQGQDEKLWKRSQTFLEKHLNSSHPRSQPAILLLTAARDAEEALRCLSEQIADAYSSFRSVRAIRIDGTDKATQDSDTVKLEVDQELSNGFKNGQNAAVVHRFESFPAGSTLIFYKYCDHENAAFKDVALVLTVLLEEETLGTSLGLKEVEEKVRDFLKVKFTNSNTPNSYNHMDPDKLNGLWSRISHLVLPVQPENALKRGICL

[20] = target: Alpha-bungarotoxin (Bungarus multicinctus) (UniProt P60615); test: alpha-bungarotoxin binders on microarray, profiling panel, artefact control for SMM control protein annotation, biochemical, small-molecule microarray, Alexa647 label, 635/667 nm fluorescence (AID 1117); details: alpha-BTX-A647 binding fluorescence, higher = more signal
Sequence of Alpha-bungarotoxin (Bungarus multicinctus) (P60615 whole entry, looked up): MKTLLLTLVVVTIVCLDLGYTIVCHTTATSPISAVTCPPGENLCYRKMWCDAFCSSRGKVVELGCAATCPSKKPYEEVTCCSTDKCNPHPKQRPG

| SMILES | composite z-score [1] | composite z-score [2] | composite z-score [3] | z-score [4] | composite z-score [5] | composite z-score [6] | composite z-score [7] | composite z-score [8] | composite z-score [9] | composite z-score [10] | composite z-score [11] | z-score [12] | composite z-score [13] | composite z-score [14] | composite z-score [15] | composite z-score [16] | composite z-score [17] | composite z-score [18] | composite z-score [19] | composite z-score [20] |
| --- | --- | --- | --- | --- | --- | --- | --- | --- | --- | --- | --- | --- | --- | --- | --- | --- | --- | --- | --- | --- |
| O=C1C2=CC[C@H]3C(=O)N(Cc4ccccc4)C(=O)[C@H]3[C@H]2[C@H](O)[C@@H]2O[C@H]12 | 1.47 | -0.211 | -0.417 | 6.91 (inactive) | 0.0121 | -0.569 | 0.41 | -0.1 | 0.245 | -0.0664 | -0.695 | -5.09 | 0.101 | -0.476 | -0.65 | -0.129 | -0.0553 | -0.158 | 0.237 | 0.0012 |
| COc1ccc(O[C@H]2C=C[C@@H](c3ccccc3)O[C@@H]2CON=C2c3cc(OC)ccc3O[C@H](c3cccc(OC)c3)[C@H]2O)cc1 | -0.177 | 0.242 | -0.279 | 0.65 (inactive) | 0.886 | 0.192 | 0.531 | 0.589 | 0.434 | -0.393 | -0.382 | -1.78 | 0.804 | -0.0756 | 0.335 | -0.0735 | 0.296 | -0.106 | 0.399 | 0.328 |
| CCOC(=O)CCN1C(=O)[C@H]2[C@H]3[C@H](O)[C@H](O)CC(=NOCC=C(C)CCC=C(C)C)[C@@H]3CC[C@H]2C1=O | 0.255 | 0.333 | -0.202 | 0.0459 (inactive) | 1.15 | 0.659 | 1.17 | 0.825 | 0.606 | -0.259 | -0.401 | -0.469 | 0.631 | 0.113 | -0.672 | -0.1 | -0.179 | -0.0827 | 0.166 | -0.0599 |
| CC(=O)OC[C@H]1O[C@@H](ON=C2[C@H]3CCn4c(=O)n(-c5ccccc5)c(=O)n4[C@H]3[C@H](O)[C@@H]3O[C@H]23)[C@H](OC(C)=O)[C@@H](OC(C)=O)[C@@H]1OC(C)=O | 0.242 | -0.425 | -0.43 | 0.764 (inactive) | 0.614 | 0.913 | 0.519 | 0.387 | 0.731 | -0.1 | 1.08 | -3.07 | 0.664 | -0.0898 | -0.268 | -0.101 | 0.0902 | -0.0563 | 0.479 | 0.393 |
| COc1ccc2c(c1)O[C@@H](c1cccc(C(F)(F)F)c1)[C@H](O)C2=O | 0.0008 | -0.14 | -0.324 | -0.912 (inactive) | 0.213 | 0.39 | 0.349 | 0.416 | 0.356 | 0.149 | 0.368 | 1.18 | 0.428 | 0.172 | -0.427 | -0.172 | -0.304 | -0.0496 | 0.342 | 0.375 |
| COC(=O)[C@H](C)NC(=O)CCC1CC(OC(=O)NCCc2ccc(F)cc2)CC2(CCCC(COC(=O)NCCOc3ccccc3)O2)O1 (stereo not given in full) | 0.612 | -0.244 | -0.224 | 0.587 (inactive) | 0.762 | 1.01 | 0.538 | 0.781 | 0.652 | -0.455 | 1.36 | -0.213 | 0.781 | 1.55 | 0.236 | 0.055 | 0.123 | -0.109 | 0.928 | 0.837 |
| O=C1[C@H]2[C@H]3[C@H](O)[C@H](O)CC(=NOC[C@@H](O)COCc4ccco4)[C@@H]3CC[C@H]2C(=O)N1c1cccc(Oc2ccccc2)c1 | -0.042 | -0.334 | -0.885 | -0.33 (inactive) | -0.25 | -0.91 | -0.094 | -0.213 | 0.461 | 0.831 | -0.645 | -0.739 | 0.103 | 0.0705 | -0.511 | -0.0758 | -0.289 | -0.29 | -0.0841 | 0.534 |
| CCOC(=O)[C@H](CC(C)C)NC(=O)CCC1CC(OC(=O)NCCc2ccc(F)cc2)CC2(CCCC(COC(=O)NCCOC)O2)O1 (stereo not given in full) | 0.745 | 0.0045 | -0.411 | -0.0891 (inactive) | 1.15 | 0.953 | 0.633 | 1.36 | 0.96 | -0.0586 | 1.34 | -0.694 | 1.12 | 0.217 | -0.119 | -0.176 | -0.0769 | -0.438 | 0.461 | 0.411 |
| O=C1[C@H]2CCn3c(=O)n(-c4ccccc4)c(=O)n3[C@H]2[C@H](O)[C@@H]2O[C@H]12 | 0.784 | -0.418 | -0.438 | 0.583 (inactive) | 0.837 | 0.381 | 0.299 | 0.148 | 0.427 | 0.269 | -0.453 | -0.687 | 0.33 | -0.14 | -0.391 | -0.247 | -0.124 | -0.0428 | 0.085 | 0.658 |
| CC(=O)OC[C@H]1O[C@H](CC=NOCC[C@@H]2C=C[C@H](OC(C)=O)[C@@H](COC(C)=O)O2)C=C[C@@H]1OC(C)=O | 0.892 | 0.771 | -0.752 | 0.525 (inactive) | 1.08 | 0.93 | 0.914 | 0.716 | 0.864 | 0.103 | 1.02 | 0.111 | 0.888 | -0.981 | -0.171 | -0.001 | -0.0904 | -0.216 | -0.0873 | 0.408 |
| COc1ccc(COC(=O)NN=C2C[C@@H](O)[C@@H](O)[C@@H]3[C@@H]4C(=O)N(Cc5ccc6c(c5)OCO6)C(=O)[C@@H]4CC[C@H]23)cc1 | -0.218 | 1.16 | 1.41 | 0.491 (inactive) | -0.67 | -0.104 | -0.953 | -0.152 | -1.03 | 0.991 | -0.433 | -0.191 | -0.34 | -0.704 | -0.276 | 0.0438 | 0.0121 | 0.788 | 0.0406 | 0.164 |
| CCN1C(=O)[C@H]2[C@H]3[C@H](O)[C@H](O)CC(=NNC(=O)OCc4ccccc4)[C@@H]3CC[C@H]2C1=O | -0.16 | 0.118 | 0.78 | -0.176 (inactive) | -0.163 | -0.612 | -0.241 | -0.0709 | 0.131 | -0.291 | -0.577 | 0.232 | -0.0089 | -0.0328 | -0.285 | -0.0405 | -0.0463 | -0.0879 | -0.399 | 0.645 |
